Measurements published in PubChem BioAssay (Tox21).
Records with an inconclusive call do not appear. Where a call stands in place of a potency, no number is given. Unmarked numbers belong to inactive results. The source made the active and inactive calls. Unless noted, calls follow the shape of the dose curve; as a rule, active = well fitted curve in the direction sought with a large enough effect in the repeat runs; inconclusive = weak or mixed curves; inactive = no such curve, though single readings can be large; an effect the other way counts as inactive or inconclusive.

How the values were obtained:
[1] = qHTS assay to identify small molecule agonists of the NFkB signaling pathway - cell viability counter screen (AID 1159515; calls by dose curve; also: nearly all actives have a fitted effect of over 55% in size)
Procedure, shortened: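 Viability in NFkB-bla ME-180 cells was measured by CellTiter-Glo luminescence, 30 min room temperature, in wells already treated 5 hr with compounds and read for reporter FRET.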

[2] = qHTS assay to identify small molecule agonists of the endoplasmic reticulum stress response signaling pathway (AID 1159516; active = well fitted activation curve with a large enough effect in the signal ratio in the repeat runs, not every such curve was filed as active; the % refers to the signal ratio)
Procedure, shortened: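 ER stress element reporter (bla) in HeLa. 1,500 cells/well, overnight attachment; 5 hr compound; 2 hr RT substrate; dual-emission fluorescence.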

[3] = qHTS assay to identify small molecule antagonists of the retinoid-related orphan receptor gamma (ROR-gamma) signaling pathway - cell viability counter screen (AID 1159520); also: nearly all actives have a fitted effect of over 50% in size
Procedure, shortened: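 Tet-on ROR gamma CHO cells (1,000/well) were plated 4 hr, given compounds in DMSO for 2 hr at 37 C, then induced with 1 uM final doxycycline for 16 hr. Viability was read as ATP by CellTiter-Glo luminescence after 30 min.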

[4] = biological target: Nuclear receptor ROR-gamma (Homo sapiens) (UniProt P51449); assay: qHTS assay to identify small molecule antagonists of the retinoid-related orphan receptor gamma (ROR-gamma) signaling pathway (AID 1159521; also: top concentration of the series differs between compounds; nearly all actives have a fitted effect of over 50% in size)
Procedure, shortened: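 Antagonist read-out: drop in luminescence (ONE-Glo) from an RORE-LUC reporter in CHO cells with doxycycline-inducible ROR-gamma; 2 hr compound pretreatment, 1 uM doxycycline, 16 hr incubation at 37 C.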

[5] = qHTS assay to identify small molecule agonists of the AP-1 signaling pathway - cell viability counter screen (AID 1159525; calls by dose curve; also: nearly all actives have a fitted effect of over 55% in size)
Procedure, shortened: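 ME-180 AP-1-bla, 2500 cells/well, Opti-MEM + 0.5% dialyzed FBS; overnight 37 °C; cpd 15-pt titration, 5 h 37 °C; CellTiter-Glo 30 min RT; luminescence read; normalised to TOAB and DMSO controls.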

[6] = qHTS assay to identify small molecule agonists of the AP-1 signaling pathway (AID 1159526; calls by dose curve)
[7] = biological target: Retinoic acid receptor RXR-alpha (Homo sapiens) (UniProt P19793); assay: qHTS assay to identify small molecule agonists of the RXR signaling pathway (AID 1159527; calls by dose curve; also: nearly all actives have a fitted effect of over 35% in size; also: potency is read from the fitted curve at half-maximal effect)
Procedure, shortened: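 Agonist-mode beta-lactamase reporter assay: HEK 293T RXR-alpha-UAS-bla cells treated 16 hr at 37 C with compounds, 9-cis retinoic acid as positive control. LiveBLAzer FRET substrate, 405 nm excitation, 460/530 nm emission.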

[8] = qHTS assay to identify small molecule antagonists of the retinoid acid receptor (RAR) signaling pathway - cell viability counter screen (AID 1159551); also: nearly all actives have a fitted effect of over 35% in size
Procedure, shortened: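 Following overnight attachment, C3RL4 reporter cells received DMSO-dissolved compounds and then retinol (1 uM final). Six hours later at 37 C, ATP content was measured by CellTiter-Glo luminescence.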

[9] = qHTS assay to identify small molecule antagonists of the retinoic acid receptor (RAR) signaling pathway (AID 1159552; also: nearly all actives have a fitted effect of over 50% in size)
Procedure, shortened: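 Luminescent RARE reporter read-out in C3RL4 cells: 6 hr co-treatment at 37 C of test compounds with retinol at 1 uM final. Cells plated overnight beforehand; luciferase reagent incubated 30 min at room temperature before reading.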

[10] = qHTS assay to identify small molecule agonists of the retinoic acid receptor (RAR) signaling pathway (AID 1159553); settings: C3RL4 RARE luciferase reporter, agonist, 6 h; activation: at 73.3 µM (top of the series) unless noted
Procedure, shortened: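 Cell line C3RL4, RARE luciferase reporter. Treatment: compounds in DMSO, 6 hr, 37 C, 5% CO2, after overnight plating. Detection: luminescence, 30 min RT after reagent.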

[11] = qHTS assay to identify small molecule antagonists of the estrogen related receptor (ERR) signaling pathway from Tox21 library - cell viability counter screen (AID 1224834); also: nearly all actives have a fitted effect of over 30% in size; also: potency is read from the fitted curve at half-maximal effect
Procedure, shortened: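 Viability readout (CellTiter-Fluor fluorescence, 30 min at 37 C) multiplexed with the ERR assay; cells treated 17.5 h at 37 C with compounds delivered in DMSO.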

[12] = qHTS assay to identify small molecule antagonists of the vitamin D receptor (VDR) signaling pathway - cell viability counter screen (AID 743225); also: nearly all actives have a fitted effect of over 50% in size
Procedure, shortened: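 Cytotoxicity counter screen read by CellTiter-Glo luminescence (30 min, room temperature) in the same wells as the VDR-bla antagonist readout. HEK 293T VDR-UAS-bla cells had 16 h at 37C with compound and 3 nM (final) 1-alpha,25-dihydroxyvitamin D3, then 2 h with FRET substrate.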

[13] = qHTS assay to identify small molecule agonists of the RXR signaling pathway - cell viability counter screen (AID 1159529); also: nearly all actives have a fitted effect of over 50% in size; also: potency is read from the fitted curve at half-maximal effect
Procedure, shortened: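 CellTiter-Glo luminescence gave viability in the wells also read for beta-lactamase. Cells (RXR-alpha-UAS-bla HEK 293T, 2% charcoal-stripped FBS medium) had 5 hr plating, then 16 hr compound exposure at 37 C; tetraoctyl ammonium bromide served as positive control.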

[14] = qHTS assay to identify small molecule antagonists of the estrogen related receptor (ERR) signaling pathway - cell viability counter screen (AID 1224818);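 also: viability measured after 17.5 h of compound exposure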
Procedure, shortened: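 Here, ERR cells are plated at 2,000 cells per well, allowed 6 h to attach, and treated with compounds in DMSO for 17.5 h at 37 C. CellTiter-Fluor is then added and fluorescence read after 30 min.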

[15] = qHTS assay to identify small molecule antagonists of the estrogen related receptor (ERR) signaling pathway (AID 1224819)
Procedure, shortened: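 LOPAC library screened for antagonism as reduced One-Glo luminescence in ERR reporter cells (2,000/well). Compounds were added after 6 h pre-incubation and left 18 h at 37C; reading followed a 30 min room-temperature reagent step.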

[16] = qHTS assay to identify small molecule agonists of the estrogen related receptor (ERR) signaling pathway (AID 1224820)
Procedure, shortened: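 ERR reporter cells (NTP line) plated 2,000/well, incubated 6 h at 37 C/5% CO2, then pinned with compounds in DMSO and held 18 h at 37 C. One-Glo added; luminescence read after 30 min at room temperature.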

[17] = qHTS assay to identify small molecule antagonists of the estrogen related receptor signaling pathway with the pleiotropic PPARgamma coactivator (PGC) cell viability counter screen (AID 1224822;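 also: viability read after 17.5 h compound exposure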)
Procedure, shortened: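 qHTS format, DMSO compound stocks pin-transferred onto PGC/ERR cells 6 h after plating; 17.5 h exposure at 37 C, then CellTiter-Fluor fluorescence.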

Sequence of Retinoic acid receptor RXR-alpha (Homo sapiens) (P19793 whole entry, looked up): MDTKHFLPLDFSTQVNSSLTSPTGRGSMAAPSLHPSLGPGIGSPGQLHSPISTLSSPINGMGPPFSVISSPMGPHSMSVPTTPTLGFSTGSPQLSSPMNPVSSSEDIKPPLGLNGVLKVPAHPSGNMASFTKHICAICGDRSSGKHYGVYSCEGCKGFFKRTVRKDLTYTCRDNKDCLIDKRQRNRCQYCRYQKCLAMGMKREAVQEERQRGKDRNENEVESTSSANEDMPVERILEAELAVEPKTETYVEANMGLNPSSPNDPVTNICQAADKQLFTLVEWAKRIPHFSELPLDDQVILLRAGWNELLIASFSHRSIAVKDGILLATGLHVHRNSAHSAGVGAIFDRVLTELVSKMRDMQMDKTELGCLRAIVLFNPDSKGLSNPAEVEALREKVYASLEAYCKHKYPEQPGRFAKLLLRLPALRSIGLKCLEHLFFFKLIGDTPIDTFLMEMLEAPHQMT

| SMILES | Potency [1] | Potency [2] | Potency [3] | Potency [4] | Potency [5] | Potency [6] | Potency [7] | Potency [8] | Potency [9] | Potency [10] | Potency [11] | Potency [12] | Potency [13] | outcome [14] | Potency [15] | outcome [16] | Potency [17] |
| --- | --- | --- | --- | --- | --- | --- | --- | --- | --- | --- | --- | --- | --- | --- | --- | --- | --- |
| CN(C)Cc1cc(C(C)(C)C)c(O)c(C(C)(C)C)c1 | inactive | inactive | inactive | inactive | inactive | inactive | 11 µM (active) | inactive | inactive | inactive | inactive |  |  |  |  |  |  |
| CCCCCCOC(=O)C(C)CC (centres undefined) | inactive | inactive | inactive | inactive | inactive | inactive | inactive | inactive |  | inactive | inactive | inactive | inactive |  |  |  |  |
| CC[N+](CC)(CC)CCOC(=O)C(C1CCCC1)C1CCCC1 | inactive | inactive | inactive | inactive | inactive | inactive | inactive | inactive |  | inactive |  | inactive | inactive |  |  |  |  |
| CC1(C)CC(O)CC(C)(C)N1 | inactive | inactive | inactive | inactive | inactive | inactive | inactive | inactive |  | inactive | inactive | inactive | inactive |  |  |  |  |
| CCCC(=O)OCOC(=O)C1=C(C)NC(C)=C(C(=O)OC)C1c1cccc(Cl)c1Cl (centres undefined) | inactive | inactive | inactive | inactive | inactive | inactive | inactive | inactive |  |  | inactive | inactive | inactive |  |  |  |  |
| c1cnccn1 | inactive | inactive | inactive | inactive | inactive | inactive | inactive | inactive | inactive | inactive |  | inactive | inactive |  |  |  |  |
| CC(N=C(NC#N)Nc1ccncc1)C(C)(C)C (centres undefined) | inactive | inactive | inactive | inactive | inactive | inactive | inactive | inactive |  | inactive | inactive | inactive | inactive | inactive | inactive | inactive | inactive |
| CCCCCCCC | inactive | inactive | inactive | inactive | inactive | inactive | inactive | inactive |  |  |  | inactive | inactive |  |  |  |  |
| Nc1ccc(Oc2ccc(Cl)cc2)cc1 | inactive | inactive | inactive | inactive | inactive | inactive |  | inactive | inactive |  | inactive | inactive | inactive |  |  |  |  |
| Cc1c(C)c([N+](=O)[O-])c(C(C)(C)C)c([N+](=O)[O-])c1C | inactive | inactive | inactive | inactive | inactive | inactive |  | inactive | inactive | inactive | inactive |  | 43.6 µM (active) |  |  |  |  |
| O=[N+]([O-])c1cccc(C(F)(F)F)c1 | inactive | inactive | inactive | inactive | inactive | inactive | inactive | inactive |  |  |  | inactive | inactive |  |  |  |  |
| O=c1[nH]c(=O)n([C@H]2C[C@H](O)[C@@H](CO)O2)cc1F | inactive | inactive | inactive | inactive | inactive | inactive | inactive | inactive |  | inactive |  | inactive | inactive |  |  |  |  |
| Cc1ccc(N/N=c2\c(=O)cc/c(=N\Nc3ccc(S(=O)(=O)O)cc3)c2=O)c(C)c1 | inactive | inactive | inactive | inactive | inactive | inactive | inactive | inactive |  | inactive | 30.6 µM (active) | inactive | inactive |  |  |  |  |
| OC[C@H]1O[C@H](O[C@H]2O[C@H](CO)[C@@H](O)[C@H](O)[C@H]2O)[C@H](O)[C@@H](O)[C@@H]1O | inactive | inactive | inactive | inactive | inactive | inactive |  | inactive |  | inactive |  | inactive | inactive |  |  |  |  |
| Cc1ccc(C(=O)O)cc1 | inactive | inactive | inactive | inactive | inactive | inactive | inactive | inactive |  | inactive | inactive | inactive | inactive |  |  |  |  |
| CCCCCCCCCCOC(=O)c1ccccc1C(=O)OCCCCCCCC | inactive | inactive | inactive | inactive | inactive | inactive | inactive | inactive |  |  | inactive | inactive | inactive |  |  |  |  |
| O=C(O)c1cc(=O)c2ccccc2o1 | inactive | inactive | inactive | inactive | inactive | inactive | inactive | inactive |  | inactive | inactive | inactive | inactive |  |  |  |  |
| CCC(=O)OC(=O)CC | inactive | inactive | inactive | inactive | inactive | inactive |  | inactive |  | inactive | inactive | inactive | 43.3 µM (active) |  |  |  |  |
| Cc1nc2n(c(=O)c1CCN1CCC(c3noc4cc(F)ccc34)CC1)CCCC2 | inactive | inactive | inactive | inactive | inactive | inactive | inactive | inactive |  | inactive | inactive | inactive |  |  |  |  |  |
| O=C(Oc1ccccc1)Oc1ccccc1 | inactive | inactive | inactive | inactive | inactive | inactive |  | inactive | inactive | inactive | inactive | inactive | inactive |  |  |  |  |
